M1 antagonist: blocks the rat M1 muscarinic receptor response to acetylcholine; CHO-M1 cells, Fluo-4 calcium, ACh EC80 antagonist mode; hits give low values; B-score at 10 µM; actives 3.4% (n = 64,000); AID 628;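 active means calcium fluorescence response, raw or row-and-column corrected B-score, differing from the plate sample mean either way at a set confidence level, mostly lower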
Her2 expr inh: Her2 kinase expression inhibition | SKBR-3 HER2 protein level, AlphaScreen, 18-24 h; hits give low values | HER2 level % of control, % at 10 µM | actives 0.69% (n = 65,000);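 active means HER2 level under 5% of the carrier-only control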;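 further: 100% = DMSO carrier and 0% = 500 nM PU-H71 HSP90 inhibitor; lower value means stronger loss of Her2 protein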
FXIIa mix inh: blocks human factor XIIa in pooled compound mixtures | AID 684 | inhibition, % at 5 µM | P00748 | purified FXIIa, fluorogenic substrate | actives 0.2% (n = 62,000);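 further: 0% = enzyme without compound and 100% = no enzyme blank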
FXIa mix inh: inhibitors of human coagulation factor XIa, pooled mixtures. purified FXIa, fluorogenic substrate. inhibition, % at 5 µM. actives 0.19% (n = 62,000);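 further: each value is inhibition by a whole ten-compound pool holding the compound; 0% = enzyme with no mixture and 100% = wells lacking enzyme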
M1 agonist: activates the M1 muscarinic receptor; CHO-M1 cells, Fluo-4 calcium fluorescence, agonist mode; hits give high values; B-score at 10 µM; actives 3% (n = 64,000);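 active means fluorescence rise, raw or as B-score row- and column-corrected plate score, outside the 99.7% band of its plate's samples, either direction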
JNK3 blocker: JNK3 (human) kinase inhibition; P53779; purified JNK3 kinase activity, HTS; inhibition, % at 8 µM; actives 0.61% (n = 60,000); in the data active means inhibition above about 17%;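 further: 0% = DMSO and 100% = reference inhibitor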
Target sequence (P53779 whole entry, looked up): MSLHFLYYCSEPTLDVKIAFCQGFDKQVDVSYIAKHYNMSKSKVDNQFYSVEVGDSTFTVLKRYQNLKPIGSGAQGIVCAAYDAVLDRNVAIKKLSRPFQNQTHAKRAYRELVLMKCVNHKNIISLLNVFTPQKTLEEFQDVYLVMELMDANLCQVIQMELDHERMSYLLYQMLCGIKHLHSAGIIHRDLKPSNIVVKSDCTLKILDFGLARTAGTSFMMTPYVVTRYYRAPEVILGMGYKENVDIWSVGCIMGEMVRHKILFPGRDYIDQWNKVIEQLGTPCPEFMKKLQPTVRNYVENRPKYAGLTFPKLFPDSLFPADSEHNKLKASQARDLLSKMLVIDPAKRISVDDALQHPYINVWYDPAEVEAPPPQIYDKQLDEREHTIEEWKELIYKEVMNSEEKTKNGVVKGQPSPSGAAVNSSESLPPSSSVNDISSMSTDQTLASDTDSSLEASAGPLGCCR
M1 antag conf: M1 muscarinic receptor (rat) antagonism, confirmed; shares compounds with M1 antagonist; actives 43% (n = 1,700); CHO-M1 cells, Fluo-4 calcium, ACh EC80 antagonism; hits give low values; calcium response (max-min fluorescence) at 10 µM;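 active means calcium response below the same-plate mean of wells given acetylcholine alone at its 80%-effect dose, minus 3 SD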;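 further: raw fluorescence intensity difference in arbitrary instrument units and not normalized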
mGluR4 antag: mGluR4 (human) activity, M1 antagonist secondary assay; shares compounds with M1 antagonist; CHO-mGluR4 calcium flux, Fluo-4 fluorescence, glutamate EC80; hits give low values; fluorescence response (max-min) at 10 µM; actives 0.9% (n = 1,700); AID 678;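 active means fluorescence response below the plate's average for near-maximal glutamate wells, less 3 SD of those wells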;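 further: raw unnormalized fluorescence span taken in the window right after glutamate addition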
An asterisk follows results filed as active; . = not tested or not shown. Hits are enriched below; roughly 6.9% of the tested compounds scored in any of these assays. Unless noted, no stated cut-off is given here; in the data, active means inhibition above about 20% (passing the limit was not always enough); inactive means the rest.

SMILES	M1 antagonist	Her2 expr inh	FXIIa mix inh	FXIa mix inh	M1 agonist	JNK3 blocker	M1 antag conf	mGluR4 antag
N#CC1=C(N)Oc2c(c(=O)oc3ccccc23)C1c1ccc(OC(=O)N2CCOCC2)cc1 (centres undefined)	-0.15	125.5	7.7	3.3	0.291	4.1	.	.
O=C(CCCN1CCC2(CC1)C(=O)NCN2c1ccccc1)c1ccc(F)cc1	.	71.2	8.4	-5.0	.	-3.4	.	.
CCCCCCn1c(O)c(C=Nc2c(C)n(C)n(-c3ccccc3)c2=O)c(=O)[nH]c1=O	-1.75	100.4	5.2	-2.6	0.0601	3.0	.	.
Cc1ccc(S(=O)(=O)NCC2CCC(C(=O)N3CCC4(CC3)OCCO4)CC2)cc1 (centres undefined)	0.377	97.6	-11.2	1.5	-0.132	4.9	.	.
CN(C)CCc1nc2ccccc2c(=O)n1-c1ccccc1	-6.25*	75.3	4.1	2.3	0.839	0.3	475	249
CN(C)c1ccc(CN2CC=C(c3ccc(F)cc3)CC2)cc1	-5.74*	59.1	5.2	5.7	-0.00389	-2.8	469*	237
Cc1c(N=Cc2c(O)n(CCc3ccccc3)c(=O)[nH]c2=O)c(=O)n(-c2ccccc2)n1C	-4.06*	211.8	.	.	0.658	5.6	243*	236
CCN1CCN(Cc2cc(Br)cc(OC)c2O)CC1	-1.89*	176.2	-19.1	1.0	0.0244	1.7	350*	243
COc1ccccc1N1CCN(Cc2cccc(OC)c2O)CC1	-1.07	114.4	0.4	-10.5	-0.511	1.4	.	.
COc1cc2nc(CN3CC=C(c4ccccc4)CC3)[nH]c(=O)c2cc1OC	0.987	34.2	6.9	2.3	0.0475	-8.6	.	.
CC(C)=CCC12CN3CCN(CC(C3)C1=O)C2	-0.184	118.5	5.7	0.7	0.642	3.3	.	.
